In PubChem BioAssay (Tox21):
Results filed as inconclusive are left out. Activity calls are given as the source filed them. Calls come from the whole dose curve; as a rule, active = well fitted curve in the direction sought with a large enough effect in the repeat runs; inconclusive = weak or mixed curves; inactive = no such curve, though single readings can be large; an effect the other way counts as inactive or inconclusive.

Tests used:
[1] = Caspase-3/7 induction in CHO-K1 cells by small molecules, qHTS assay (AID 1346980); note: nearly all actives have a fitted effect of over 15% in size
In short: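 Wild-type cells were seeded at 1,500 per well and settled 5 hr at 37 C, 5% CO2, then exposed to DMSO-dissolved compounds for 17 hr. Caspase-Glo 3/7 reagent was added, and luminescence was read after 30min at room temperature.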

[2] = Caspase-3/7 induction in HepG2 cells by small molecules, qHTS cell viability counter screen (AID 1346981); note: nearly all actives have a fitted effect of over 30% in size; note: potency is the fitted concentration of half-maximal effect; for activity change, negative = cytotoxicity: series mostly up to about 92 µM
In short: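 CellTiter-Fluor fluorescence measured viability in the same wells used for Caspase-Glo 3/7. HepG2 (wild type) at 2,000 cells/well were pre-incubated 5 hr, dosed, and given reagent at 16 hr, with 1 hr further at 37C.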

[3] = biological target: Nuclear receptor subfamily 1 group I member 2 (Homo sapiens) (UniProt O75469); experiment: Human pregnane X receptor (PXR) small molecule agonists, qHTS assay (AID 1346982); note: nearly all actives have a fitted effect of over 35% in size; note: potency is the fitted concentration of half-maximal effect
Chain of Nuclear receptor subfamily 1 group I member 2 (Homo sapiens) (O75469 whole entry, looked up): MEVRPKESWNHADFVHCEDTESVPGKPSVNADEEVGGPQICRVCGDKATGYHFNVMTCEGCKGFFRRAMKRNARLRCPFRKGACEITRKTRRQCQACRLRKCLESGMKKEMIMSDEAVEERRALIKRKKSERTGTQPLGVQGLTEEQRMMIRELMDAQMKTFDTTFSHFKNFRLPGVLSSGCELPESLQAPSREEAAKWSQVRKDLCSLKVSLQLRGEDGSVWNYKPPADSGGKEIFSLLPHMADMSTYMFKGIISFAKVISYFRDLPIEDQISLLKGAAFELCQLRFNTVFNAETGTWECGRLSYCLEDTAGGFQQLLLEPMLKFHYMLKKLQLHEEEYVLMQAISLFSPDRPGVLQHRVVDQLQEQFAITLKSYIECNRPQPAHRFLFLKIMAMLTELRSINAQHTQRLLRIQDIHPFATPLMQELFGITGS
In short: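 Agonist mode: luminescence from ONE-Glo after 24 h compound exposure at 37C in HepG2 cells carrying hPXR-responsive CYP3A4 luciferase, plated in charcoal-stripped serum medium 5 h beforehand.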

[4] = biological target: Nuclear receptor subfamily 1 group I member 2 (Rattus norvegicus) (UniProt Q9R1A7); experiment: Rat pregnane X receptor (rPXR) activation by small molecules, qHTS assay (AID 1346983); details: rPXR luciferase reporter cells, One-Glo luminescence, 24 h; max activation: hits give high values; note: nearly all actives have a fitted effect of over 20% in size
Chain of Nuclear receptor subfamily 1 group I member 2 (Rattus norvegicus) (Q9R1A7 whole entry, looked up): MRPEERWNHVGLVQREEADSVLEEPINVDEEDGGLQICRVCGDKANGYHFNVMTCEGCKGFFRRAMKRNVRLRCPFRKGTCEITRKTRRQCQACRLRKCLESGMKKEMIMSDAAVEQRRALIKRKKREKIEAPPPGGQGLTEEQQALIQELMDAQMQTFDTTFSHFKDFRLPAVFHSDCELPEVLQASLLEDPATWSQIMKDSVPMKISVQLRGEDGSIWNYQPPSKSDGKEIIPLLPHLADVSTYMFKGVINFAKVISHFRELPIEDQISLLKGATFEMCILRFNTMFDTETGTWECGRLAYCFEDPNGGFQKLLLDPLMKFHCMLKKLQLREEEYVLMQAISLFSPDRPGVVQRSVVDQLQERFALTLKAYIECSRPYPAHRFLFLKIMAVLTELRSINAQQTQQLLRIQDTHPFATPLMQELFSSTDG
In short: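 Cell-based rPXR luciferase reporter assay, 2,000 cells per well, rested 5hr at 37 C before compound addition in DMSO, then 24 hr at 37 C. One-Glo reagent was added and luminescence read after 30 min at room temperature.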

[5] = biological target: Nuclear receptor subfamily 1 group I member 2 (Homo sapiens) (UniProt O75469); experiment: CYP3A4 induction through human pregnane X receptor (PXR) by small molecules, qHTS assay (AID 1346984); note: nearly all actives have a fitted effect of over 40% in size
In short: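 Read-out is luminescence after One-Glo addition, following a 3 hr, 37C incubation with Luciferin-IPA CYP3A4 substrate (3uM final). Before that, compounds were on DPX-2 cells (HepG2 co-transfected with PXR element plus CYP3A4-promoter luciferase) for 24 hr at 37C.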

[6] = biological target: Nuclear receptor subfamily 1 group I member 2 (Homo sapiens) (UniProt O75469); experiment: Human pregnane X receptor (PXR) activation by small molecules, qHTS assay (AID 1346985); note: nearly all actives have a fitted effect of over 40% in size
In short: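 DPX-2 cells (HepG2 co-transfected with a PXR response element and a CYP3A4-promoter luciferase construct) were seeded at 2,000 per well, rested 5 hr at 37C, then exposed to DMSO-dissolved compounds for 24 hr. Activation was read as luciferase luminescence.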

[7] = biological target: Cytochrome P450 2C9 (Homo sapiens) (UniProt P11712); experiment: Cytochrome P450 Family 2 Subfamily C Member 9 (CYP2C9) small molecule antagonists: luciferase reporter qHTS assay (AID 1671198); note: nearly all actives have a fitted effect of over 50% in size; note: potency is the fitted concentration of half-maximal effect; for activity change, negative = inhibition: series mostly up to about 120 µM
Chain of Cytochrome P450 2C9 (Homo sapiens) (P11712 whole entry, looked up): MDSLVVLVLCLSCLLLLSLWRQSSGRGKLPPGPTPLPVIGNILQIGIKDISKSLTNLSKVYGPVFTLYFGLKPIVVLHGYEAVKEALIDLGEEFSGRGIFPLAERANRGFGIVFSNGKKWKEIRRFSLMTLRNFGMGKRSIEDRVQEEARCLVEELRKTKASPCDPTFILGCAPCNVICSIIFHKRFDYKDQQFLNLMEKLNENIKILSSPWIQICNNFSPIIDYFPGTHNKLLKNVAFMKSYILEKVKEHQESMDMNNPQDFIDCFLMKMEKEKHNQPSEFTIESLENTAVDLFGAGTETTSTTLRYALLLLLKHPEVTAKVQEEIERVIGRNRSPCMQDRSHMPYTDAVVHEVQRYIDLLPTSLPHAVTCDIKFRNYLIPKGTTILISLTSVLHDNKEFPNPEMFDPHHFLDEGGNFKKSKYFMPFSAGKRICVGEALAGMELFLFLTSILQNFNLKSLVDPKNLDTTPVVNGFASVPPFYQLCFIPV
In short: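 CYP2C9 activity was measured with a P450-Glo proluciferin substrate. Enzyme–substrate mix was held with compound for 10 min at room temperature, then NADPH regeneration solution was added for 1 h at 37C. Luciferin product was read as luminescence.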

[8] = biological target: Cytochrome P450 1A2 (Homo sapiens) (UniProt P05177); experiment: Cytochrome P450 Family 1 Subfamily A Member 2 (CYP1A2) small molecule antagonists: luciferase reporter qHTS assay (AID 1671199); note: nearly all actives have a fitted effect of over 50% in size; note: potency is the fitted concentration of half-maximal effect; for activity change, negative = inhibition: series mostly up to about 120 µM
Chain of Cytochrome P450 1A2 (Homo sapiens) (P05177 whole entry, looked up): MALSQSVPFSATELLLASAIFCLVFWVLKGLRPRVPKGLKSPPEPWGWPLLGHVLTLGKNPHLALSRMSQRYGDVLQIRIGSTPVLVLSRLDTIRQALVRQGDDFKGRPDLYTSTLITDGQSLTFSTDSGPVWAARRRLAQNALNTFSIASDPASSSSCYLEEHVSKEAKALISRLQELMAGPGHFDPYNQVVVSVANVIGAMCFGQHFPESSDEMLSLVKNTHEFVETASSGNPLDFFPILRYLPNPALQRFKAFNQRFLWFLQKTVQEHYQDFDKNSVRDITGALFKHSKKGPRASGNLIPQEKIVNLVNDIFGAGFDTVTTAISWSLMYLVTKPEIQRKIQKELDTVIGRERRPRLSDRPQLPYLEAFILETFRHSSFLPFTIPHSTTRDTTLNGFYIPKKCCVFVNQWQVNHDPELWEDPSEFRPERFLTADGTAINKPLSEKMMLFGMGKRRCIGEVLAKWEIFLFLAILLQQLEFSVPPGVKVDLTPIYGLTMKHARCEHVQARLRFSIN
In short: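 Luminescence from luciferin formed by CYP1A2 from a proluciferin substrate, read 20 min after detection reagent. Compound was pre-incubated 10 min with enzyme-substrate, and reaction started with NADPH regeneration solution for 1 h at room temperature; furafylline control.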

[9] = biological target: Voltage-gated inwardly rectifying potassium channel KCNH2 (Homo sapiens) (UniProt Q12809); experiment: Human Ether-a-go-go-Related Gene (hERG) channel small molecule antagonists: fluorescence cell-based qHTS assay (AID 1671200); note: nearly all actives have a fitted effect of over 50% in size; note: potency is the fitted concentration of half-maximal effect; for activity change, negative = inhibition: series mostly up to about 77 µM
Chain of Voltage-gated inwardly rectifying potassium channel KCNH2 (Homo sapiens) (Q12809 whole entry, looked up): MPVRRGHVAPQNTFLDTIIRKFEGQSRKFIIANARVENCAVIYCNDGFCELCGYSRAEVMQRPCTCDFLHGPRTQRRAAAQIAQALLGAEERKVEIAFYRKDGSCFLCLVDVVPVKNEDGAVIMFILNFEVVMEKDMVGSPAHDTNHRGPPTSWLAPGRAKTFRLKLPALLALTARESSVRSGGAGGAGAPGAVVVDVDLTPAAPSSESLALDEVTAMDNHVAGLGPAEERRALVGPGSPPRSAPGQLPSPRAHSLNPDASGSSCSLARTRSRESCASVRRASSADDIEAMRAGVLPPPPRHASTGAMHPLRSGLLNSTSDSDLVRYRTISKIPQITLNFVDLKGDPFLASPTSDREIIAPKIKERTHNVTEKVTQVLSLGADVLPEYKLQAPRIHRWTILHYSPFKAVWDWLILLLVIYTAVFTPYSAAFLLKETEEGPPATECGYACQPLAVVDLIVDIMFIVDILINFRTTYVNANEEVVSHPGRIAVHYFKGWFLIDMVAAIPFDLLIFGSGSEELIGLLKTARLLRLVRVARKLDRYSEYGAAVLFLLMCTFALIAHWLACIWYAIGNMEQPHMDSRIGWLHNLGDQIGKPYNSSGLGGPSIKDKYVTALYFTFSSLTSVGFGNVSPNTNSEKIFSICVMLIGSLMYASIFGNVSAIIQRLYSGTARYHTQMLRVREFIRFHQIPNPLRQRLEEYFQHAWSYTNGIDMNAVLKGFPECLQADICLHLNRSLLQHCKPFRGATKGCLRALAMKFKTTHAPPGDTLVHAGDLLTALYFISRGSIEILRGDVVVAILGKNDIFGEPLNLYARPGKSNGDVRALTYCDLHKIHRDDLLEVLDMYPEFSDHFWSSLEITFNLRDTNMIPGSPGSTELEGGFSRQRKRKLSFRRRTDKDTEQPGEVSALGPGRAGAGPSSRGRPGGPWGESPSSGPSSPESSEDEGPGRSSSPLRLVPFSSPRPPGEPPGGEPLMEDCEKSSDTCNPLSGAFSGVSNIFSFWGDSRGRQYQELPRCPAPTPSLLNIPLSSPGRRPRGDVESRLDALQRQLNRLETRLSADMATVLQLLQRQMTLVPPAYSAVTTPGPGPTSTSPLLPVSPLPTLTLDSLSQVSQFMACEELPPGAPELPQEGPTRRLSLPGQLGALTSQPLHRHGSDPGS
In short: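 Thallium flux as potassium surrogate: FluxOR II dye loaded 1 h at room temperature into hERG-expressing U2OS cells, then stimulus buffer added after 10 min. Kinetic 480 nm excitation/540 nm emission read, 2 min.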

[10] = biological target: Cytochrome P450 3A4 (Homo sapiens) (UniProt P08684); experiment: Cytochrome P450 Family 3 Subfamily A Member 4 (CYP3A4) small molecule antagonists: luciferase reporter qHTS assay (AID 1671201); note: series mostly up to about 120 µM; nearly all actives have a fitted effect of over 50% in size
Chain of Cytochrome P450 3A4 (Homo sapiens) (P08684 whole entry, looked up): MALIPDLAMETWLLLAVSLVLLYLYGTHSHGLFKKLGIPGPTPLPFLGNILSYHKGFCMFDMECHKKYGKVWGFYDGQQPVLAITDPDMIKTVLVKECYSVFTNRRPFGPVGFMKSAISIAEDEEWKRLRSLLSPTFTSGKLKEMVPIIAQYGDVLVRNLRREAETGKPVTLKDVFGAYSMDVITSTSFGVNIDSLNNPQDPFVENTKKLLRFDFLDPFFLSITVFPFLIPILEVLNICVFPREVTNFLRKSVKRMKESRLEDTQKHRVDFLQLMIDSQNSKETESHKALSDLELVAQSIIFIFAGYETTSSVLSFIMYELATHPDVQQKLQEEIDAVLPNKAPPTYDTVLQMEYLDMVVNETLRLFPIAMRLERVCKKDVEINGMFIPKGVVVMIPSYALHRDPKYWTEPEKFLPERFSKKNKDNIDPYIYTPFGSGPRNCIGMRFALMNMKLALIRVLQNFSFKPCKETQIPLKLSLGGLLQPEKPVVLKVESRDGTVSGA
In short: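 Recombinant human CYP3A4 converts a proluciferin substrate to luciferin over 1 h at room temperature after NADPH regeneration solution is added (compound preincubated 10 min); detection reagent stops reaction, luminescence read 20 min later as relative units.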

[11] = biological target: Cytochrome P450 2D6 (Homo sapiens) (UniProt P10635); experiment: Cytochrome P450 Family 2 Subfamily D Member 6 (CYP2D6) small molecule antagonists: luciferase reporter qHTS assay (AID 1671196); note: nearly all actives have a fitted effect of over 50% in size; note: potency is the fitted concentration of half-maximal effect; for activity change, negative = inhibition: series mostly up to about 120 µM
Chain of Cytochrome P450 2D6 (Homo sapiens) (P10635 whole entry, looked up): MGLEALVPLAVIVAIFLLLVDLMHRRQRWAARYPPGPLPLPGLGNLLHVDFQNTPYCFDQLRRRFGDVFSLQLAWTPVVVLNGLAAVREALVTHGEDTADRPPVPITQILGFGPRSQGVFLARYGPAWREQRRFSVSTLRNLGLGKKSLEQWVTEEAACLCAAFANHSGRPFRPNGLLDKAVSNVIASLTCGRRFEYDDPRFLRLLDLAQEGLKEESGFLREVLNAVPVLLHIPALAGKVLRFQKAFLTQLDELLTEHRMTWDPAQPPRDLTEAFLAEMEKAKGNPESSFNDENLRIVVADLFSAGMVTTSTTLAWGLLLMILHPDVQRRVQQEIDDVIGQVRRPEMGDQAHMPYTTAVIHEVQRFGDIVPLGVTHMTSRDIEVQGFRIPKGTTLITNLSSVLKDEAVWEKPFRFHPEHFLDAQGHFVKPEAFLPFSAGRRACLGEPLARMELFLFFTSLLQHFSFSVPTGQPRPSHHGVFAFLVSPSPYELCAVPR
In short: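 CYP2D6 activity was followed as luminescence from its luciferin product after a 1 h NADPH-driven reaction at room temperature. Enzyme-substrate mix and compound were pre-incubated for 10 min, and the signal was read 20 min after adding detection reagent.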

[12] = biological target: Cytochrome P450 2C19 (Homo sapiens) (UniProt P33261); experiment: Cytochrome P450 Family 2 Subfamily C Member 19 (CYP2C19) small molecule antagonists: luciferase reporter qHTS assay (AID 1671197); note: nearly all actives have a fitted effect of over 65% in size; note: potency is the fitted concentration of half-maximal effect; for activity change, negative = inhibition: series mostly up to about 120 µM
Chain of Cytochrome P450 2C19 (Homo sapiens) (P33261 whole entry, looked up): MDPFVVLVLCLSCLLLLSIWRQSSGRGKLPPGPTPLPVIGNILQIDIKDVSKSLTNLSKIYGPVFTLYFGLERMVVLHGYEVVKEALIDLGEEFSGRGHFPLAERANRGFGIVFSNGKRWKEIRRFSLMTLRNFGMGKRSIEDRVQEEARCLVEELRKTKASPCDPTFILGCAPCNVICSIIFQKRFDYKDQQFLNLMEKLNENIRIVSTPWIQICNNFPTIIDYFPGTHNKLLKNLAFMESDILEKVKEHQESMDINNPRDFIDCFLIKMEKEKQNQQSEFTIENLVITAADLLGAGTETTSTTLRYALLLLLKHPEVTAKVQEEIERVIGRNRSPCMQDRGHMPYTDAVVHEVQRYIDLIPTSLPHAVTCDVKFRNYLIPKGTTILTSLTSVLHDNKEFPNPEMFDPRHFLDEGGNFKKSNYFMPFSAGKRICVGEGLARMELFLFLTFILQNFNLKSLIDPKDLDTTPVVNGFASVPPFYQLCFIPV
In short: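 Light output is proportional to CYP2C19 activity: proluciferin substrate is converted to luciferin, then detected by a luciferin detection reagent that also stops the 1 h, 37C NADPH-driven reaction. Ketoconazole serves as positive control.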
% is set by controls: 0 for no effect and ±100 for the full control effect.

CCCCCCCCCCCCCCCCC(C(=O)O)C(O)(CC(=O)O)C(=O)O (stereo unspecified)
inactive: Potency [1] | Potency [2] | Potency [3] | max activation [4] -2.33% | Potency [5] | Potency [6] | Potency [7] | Potency [8] | Potency [9] | Potency [10]

O=C1Cc2ccccc2C1
inactive: Potency [1]

C/C=C/C(=O)OCC(C)C
inactive: Potency [1] | Potency [2] | Potency [3] | Potency [11] | Potency [12] | Potency [7] | Potency [8] | Potency [9] | Potency [10]

CCCC(C)C=O (stereo unspecified)
inactive: Potency [1] | Potency [2] | Potency [3] | Potency [11] | Potency [12] | Potency [7] | Potency [8] | Potency [9] | Potency [10]

[Cl][Sc]([Cl])[Cl]
inactive: Potency [1] | Potency [2] | Potency [3] | Potency [11] | Potency [12] | Potency [7] | Potency [8] | Potency [9] | Potency [10]

SC1CCCCC1
inactive: Potency [1] | Potency [2] | Potency [3] | Potency [11] | Potency [12] | Potency [7] | Potency [8] | Potency [9] | Potency [10]

CC(=O)CC(N)=O
inactive: Potency [1] | Potency [2] | Potency [3] | Potency [11] | Potency [12] | Potency [7] | Potency [8] | Potency [9] | Potency [10]

[Cl][Eu]([Cl])[Cl]
inactive: Potency [1] | Potency [2] | Potency [3] | Potency [11] | Potency [12] | Potency [7] | Potency [8] | Potency [9] | Potency [10]

CCN(CCC#N)c1ccc(N=Nc2ccc([N+](=O)[O-])cc2)cc1
active: Potency [3] 6.11 µM
inactive: Potency [1] | Potency [2] | Potency [11] | Potency [12] | Potency [7] | Potency [8] | Potency [9] | Potency [10]

O=C1OC2(c3ccccc31)c1ccc(O)c(Br)c1Oc1c2ccc(O)c1Br
active: Potency [2] 27.3 µM | Potency [12] 89.4 µM | Potency [7] 63.3 µM | Potency [9] 34.7 µM
inactive: Potency [1] | Potency [3] | Potency [11] | Potency [8] | Potency [10]

O=C1CCC(=O)N1
inactive: Potency [1] | Potency [2] | Potency [3] | Potency [11] | Potency [12] | Potency [7] | Potency [8] | Potency [9] | Potency [10]

CN1CCN(C)CC1
inactive: Potency [1] | Potency [2] | Potency [3] | Potency [11] | Potency [12] | Potency [7] | Potency [8] | Potency [9] | Potency [10]

COCCC(=O)OC
inactive: Potency [1] | Potency [2] | Potency [3] | Potency [11] | Potency [12] | Potency [7] | Potency [8] | Potency [9] | Potency [10]

Nc1ccc(N)c([N+](=O)[O-])c1
inactive: Potency [1]
active: Potency [2] 54.5 µM

CCCCNc1ccc(NCCCC)c2c1C(=O)c1ccccc1C2=O
active: Potency [8] 3.79 µM
inactive: caspase-3/7 activation [1] 2.79% [at 19 µM] | activity change, negative = cytotoxicity [2] -16.6% [at 19 µM] | activation [3] 2.95% [at 19 µM] | activity change, negative = inhibition [11] 0.95% [at 23.6 µM] | activity change, negative = inhibition [12] -5.26% [at 23.6 µM] | activity change, negative = inhibition [7] -1.25% [at 23.6 µM] | activity change, negative = inhibition [9] -6.35% [at 15.8 µM] | activity change, negative = inhibition [10] 15.3% [at 23.6 µM]

Oc1cccc2c(O)cccc12
active: Potency [3] 54.5 µM | Potency [11] 39.9 µM | Potency [12] 17.8 µM | Potency [7] 22.4 µM | Potency [8] 22.4 µM
inactive: Potency [1] | Potency [2] | Potency [9]

CCNc1nc(NC(C)(C)C)nc(OC)n1
inactive: Potency [1] | Potency [2] | Potency [11] | Potency [7] | Potency [9] | Potency [10]
active: Potency [3] 61.1 µM | Potency [12] 35.6 µM | Potency [8] 20 µM

CS(=O)(=O)c1ccc([C@@H](CC2CCCC2)C(=O)Nc2cnccn2)cc1Cl
inactive: Potency [1]
active: Potency [2] 61.1 µM

N#Cc1ccc(C/C(=N/NC(=O)Nc2ccc(OC(F)(F)F)cc2)c2cccc(C(F)(F)F)c2)cc1
inactive: Potency [1] | Potency [2]
active: Potency [3] 54.5 µM | Potency [11] 39.9 µM | Potency [12] 12.6 µM | Potency [7] 22.4 µM | Potency [8] 25.2 µM

O=C(N[C@H](CO)[C@H](O)c1ccc([N+](=O)[O-])cc1)C(Cl)Cl
inactive: Potency [1]

CC1(C)[C@H]2CC[C@]1(C)C(=O)C2
inactive: Potency [1] | Potency [2] | Potency [3] | Potency [11] | Potency [12] | Potency [7] | Potency [8] | Potency [9] | Potency [10]

O=C(Nc1ccc([N+](=O)[O-])cc1)Nc1ccc([N+](=O)[O-])cc1 (tested in a mixture with another compound)
inactive: Potency [1] | Potency [2] | Potency [3] | Potency [11] | Potency [12] | Potency [7] | Potency [8] | Potency [9] | Potency [10]

CC(=O)Nc1ccc(N=Nc2cc(C)ccc2O)cc1
inactive: Potency [1] | Potency [9]
active: Potency [2] 61.1 µM | Potency [3] 9.69 µM | Potency [11] 63.3 µM | Potency [7] 35.6 µM | Potency [8] 31.7 µM

C=CC(=O)O[C@H]1C[C@@H]2CC[C@@]1(C)C2(C)C
inactive: Potency [1] | Potency [2] | Potency [3] | Potency [11] | Potency [7] | Potency [8] | Potency [9] | Potency [10]
